# High-throughput results as filed in PubChem BioAssay.
# In the library only some 2.2% were active in any assay of this set; here they are far more common.
# APP 5UTR inh: inhibitors of APP translation via 5'UTR reporter, primary screen, APP 5'UTR luciferase, SH-SY5Y cells | SH-SY5Y APP 5'UTR-luciferase reporter, luminescence | inhibition, % at 2 µM | 190,000 compounds, 0.82% hits | AID 1285, 2008;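 active means inhibition above a set limit, derived from the sample mean plus 3 SD, cut at about 45% in these data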
# aSyn UTR inh: MLPCN primary screen, SNCA 5' untranslated region; inhibition, % (tested at 7.5 µM); 300,000 compounds, 0.82% hits; alpha-synuclein 5'UTR reporter, inhibitor activity; in the data active means inhibition above about 60%;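 further: H4 neuroglioblastoma cells stably carrying SNCA 5'UTR luciferase fusion; 0% = DMSO wells and 100% = positive control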
# BaF3 parental: parental Ba/F3 cell viability inhibition, counter-screen for JAK2V617F inhibitor project, murine pro-B, CellTiter-Glo luminescence; inhibition, % at 5.6 µM; CellTiter-Glo ATP luminescence; 220,000 compounds, 1.1% hits; AID 1486, 2009;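 active means inhibition above a per-campaign cutoff, the mean inhibition of all tested compounds plus 3 SD, cut at about 27% in these data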;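 further: 0% = DMSO wells and 100% = JAK Inhibitor I control wells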
# KLF5 inhibitor: KLF5 expression inhibitors, primary screen, DLD-1 cells, luminescence; 290,000 compounds, 0.23% hits; DLD-1 KLF5 promoter-luciferase reporter; inhibition, % at 5 µM; AID 1700, 2009;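 active means inhibition above a per-plate limit of that plate's mean compound inhibition plus 3 SD, cut at about 60% in these data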;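 further: 0% = DMSO wells and 100% = LY294002 at 200 µM; higher means less KLF5 promoter-driven luciferase light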
# Ba/F3 V617F tox: reduced viability of JAK2V617F-dependent Ba/F3 cells, primary screen, JAK2V617F inhibitor project, cell-based, Ba/F3 EpoR-JAK2V617F, luminescence. ATP luminescence. inhibition, % at 5.6 µM. 220,000 compounds, 1.1% hits. AID 1446, 2008;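 active means inhibition above the campaign mean plus 3 SD over all tested compounds, cut at about 24% in these data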;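 further: cytokine-independent growth of Ba/F3 cells driven by EpoR plus mutant JAK2; 0% = DMSO-treated cells and 100% = JAK inhibitor I control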
# IEC-6 cytotox: cytotoxicity in IEC-6 intestinal epithelial cells, primary screen, cytotoxicity control for KLF5 inhibitor project, cell-based, luminescence; IEC-6 cytotoxicity, luminescence viability; inhibition, % at 5 µM; 290,000 compounds, 0.78% hits; in the data active means inhibition above about 22%;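 further: 0% = plate median of test compound wells and 100% = cytotoxic reference compound wells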
# Numbers without * were called inactive; ? = inconclusive; / = no result shown.
SMILES,APP 5UTR inh,aSyn UTR inh,BaF3 parental,KLF5 inhibitor,Ba/F3 V617F tox,IEC-6 cytotox
Cn1c(=O)c2ncn(CC(=O)Nc3nc(-c4ccc(Cl)cc4)cs3)c2n(C)c1=O,12,33,2,-1,-3,-1
Cc1ccc(-c2cc(-c3ccc(F)cc3)nc(N)c2C#N)o1,-1,63*,0,-25,-1,-1
COc1cc(-c2ccc(=O)[nH]n2)ccc1OC(F)F,/,87*,-7,-15,-2,-3
COc1cccc2sc(Nc3nnc(-c4ccccc4Cl)o3)nc12,85*,66*,85*,-19,82*,3
COc1ccccc1-c1ccc(SCc2ccc([N+](=O)[O-])cc2)nn1,-1,11,2,-14,-1,0
Cc1ccc(S(=O)(=O)N2CCN(C(=O)COC(=O)/C=C/c3ccccc3[N+](=O)[O-])CC2)c(C)c1,/,-15,/,/,/,/
Cc1ccc(S(=O)(=O)Nc2ccc3nc(C)sc3c2)cc1,13,-19,39*,-21,34*,5
Cc1cc(NC(=O)c2coc(=O)c(Br)c2)ccc1C(C)C,/,-75,-3,-27,5,1
Cn1cc(/C=N/n2cnc3scc(-c4ccc(Cl)cc4)c3c2=O)c2ccccc21,90*,87*,3,13,0,22*
CCCc1nc2oc3c(NCCCN(C)C)ncnc3c2c2c1CCCC2,/,108*,69*,-31,68*,-6
CCOC(=O)C1CCCCN1S(=O)(=O)c1ccc2c(c1)CC(C)N2C(=O)C1CCC1 (centres undefined),/,17,/,-24,/,1
Cc1ccc2[nH]c3c(N4CCN(Cc5ccccc5)CC4)ncnc3c2c1,-9,-20,25,-16,1,4
OCCCCNCc1ccc(OCc2ccc(Cl)cc2Cl)cc1,1,-2,27*,-23,59*,9
COc1ccc(OCc2cc(C(=O)NCCN3CCCc4ccccc43)no2)c(Cl)c1,/,-10,/,-46,/,-4
O=C(Nc1cccnc1)c1ccco1,26,-13,6,-8,1,-4
CSc1nsc2nc(=O)c(/C=C3\C=Nc4ccccc43)c(N)n12,-21,-49,56*,-55,0,-9
O=S1(=O)CCC(NC(=S)NC2CCS(=O)(=O)C2)C1 (centres undefined),12,20,39*,-9,52*,1
CCCCCCc1ccc(OC(=O)c2ccncc2)cc1,/,-23,/,-12,/,0
COc1ccc(S(=O)(=O)n2cccc2)cc1OC,/,35,/,-13,/,-1
COc1cccc(CN(C)Cc2cc(=O)oc3cc(O)c(Cl)cc23)c1,/,12,/,-14,/,-6
Cc1ccc2[nH]c(=O)c(CN(Cc3cccs3)Cc3nnnn3Cc3ccccc3)cc2c1,0,6,7,-18,-1,-4
Cc1ccc(S(=O)(=O)NCc2ccncc2)cc1,11,-4,47*,-7,37*,8
CC(C1CCN(Cc2cn(C)nc2-c2cccc(Cl)c2)CC1)N1CCOCC1 (centres undefined),0,-26,49*,-36,-1,-4
N#Cc1nc(COc2ccc(F)cc2)oc1N1CCC(Cc2ccccc2)CC1,66*,5,-1,-42,-2,1
CCc1ccc(-c2nc(CSCC(=O)NC3CC3)c(C)o2)cc1,/,71*,/,42,/,-6
SMILES,APP 5UTR inh,aSyn UTR inh,BaF3 parental,KLF5 inhibitor,Ba/F3 V617F tox,IEC-6 cytotox
CCN1C(=O)c2cccc3c(Cl)ccc(c23)C1=O,-11,-9,7,-3,3,3
COc1ccc(/C=C2/C(=O)OCc3cc(OC)c(OC)cc32)cc1,82*,-31,28*,30,57*,26*
Cn1c(=O)[nH]c2cc3ccccc3cc21,7,62*,7,-5,0,0
COc1ccccc1-[n+]1c(C)cc(/C=C2\Sc3ccccc3N2C)cc1C,/,53,96*,8,99*,1
CC1CCC(C(C)C)C(OCC[N+](C)(C)C)C1 (centres undefined),12,-11,42*,3,37*,4
CC(C)(C)c1ccc(/C=C(\C#N)C(=O)NCCN2CCOCC2)cc1,-29,29,1,-7,-3,-3
CN(C(=O)c1ccc(-c2nn(C)c(=O)c3ccccc23)cc1)C1CCCCC1,/,21,/,5,/,7
CCCc1cc(=O)[nH]c(SCC(=O)c2cc(C)n(CC(F)(F)F)c2C)n1,-31,1,9,-8,0,-4
Cc1ccc(C)c(S(=O)(=O)N2CCN(Cc3ccc(O)c4ncccc34)CC2)c1,56*,74*,1,26,21,-1
O=C(C1Cc2ccccc2CN1C(=O)c1ccccc1)N1CCN(c2ccccc2)CC1 (centres undefined),/,-1,47*,4,58*,1
CN1CCc2c(n(CC(O)CNCc3ccccc3)c3ccccc23)C1=O (centres undefined),-12,39,-6,14,1,9
CN(CC(=O)Nc1ncn[nH]1)S(=O)(=O)c1cc(Cl)ccc1Cl,/,-7,/,-10,/,1
Cc1ccc(NC(=S)N(CCCN2CCN(C)CC2)Cc2cccs2)cc1C,6,9,29*,8,36*,10
Cc1ccc2c(c1)C(c1ccccc1)N(C(=O)c1cccc([N+](=O)[O-])c1)CC(=O)N2 (centres undefined),/,11,/,-9,/,4
CC(=O)c1ccc(N(CC(=O)NC2CCCCC2)C(=O)CNC(=O)c2cccs2)cc1,/,-6,/,-11,/,-5
COc1ccc(C(=O)NN=C2CCCC2)cc1OC,/,-17,/,-32,/,8
CCOC(=O)N1CCN(C(=O)c2cn(CC)c3cc(N4CCN(C)CC4)c(F)cc3c2=O)CC1,-5,7,79*,-3,-2,-1
Cc1onc(-c2ccccc2Cl)c1C(=O)N(C)C1CCCCC1,5,9,62*,-1,67*,2
O=C(CCCN1C(=O)c2cccnc2C1=O)Nc1ccc(F)cc1Cl,/,-3,/,-10,/,-2
CC(C)CC1CCCCC1OC(=O)C[N+]1(C)CCCCC1 (centres undefined),-25,21,63*,-1,57*,0
CC(=O)c1ccccc1Oc1ncnc(N)c1[N+](=O)[O-],/,-5,/,-11,/,0
COc1cc(C2=NOC(C(=O)NCc3cccs3)C2)cc(OC)c1OC (centres undefined),/,24,77*,42,82*,21
COc1ccc(S(=O)(=O)N2CCC3(CC2)OCCN3S(=O)(=O)c2c(C)cc(C)cc2C)cc1,/,2,/,/,/,/
CS(=O)(=O)N(CC(=O)NC1CCCCC1)Cc1ccc(F)cc1,-1,0,-1,-8,2,-2
COc1ccc(NC(=O)C(=O)N/N=C\c2ccc(CNC(=O)C(=O)Nc3ccc(C)c(C)c3)o2)c(OC)c1,/,88*,/,-34,/,-1
O=C1C(Cl)=C(NCCN2CCCCC2)C(=O)c2ccccc21,95*,?,26,10,7,42*
CSc1ccc(NC(=O)NCc2cccnc2)cc1,/,-21,/,-48,/,-2
